The text below walks through data of PubChem BioAssay AID1986 (Sanford-Burnham Center for Chemical Genomics, 2009).

The whole screen tested about 290,000 compounds, of which about 890 (0.31%) were called active. Cut-off read from the data, not from the text of the source: active = inhibition mostly above about 52% (no sharp cut-off); inactive = mostly below about 76%. The list comes from a sample in which actives are over-represented; it also holds similar structures and randomly drawn compounds.

The nature of this assay: cell-free HIV fusion peptide-binding blockers – biochemical, uHTS, fluorescence dequenching, primary screen (AID 1986). The conditions noted are these: 30 min, stronger effect = higher value.
Setting [1] is: measured here: repeat confirmation average inhibition, at 18.6 µM.

The inhibition is the change of the read-out against control, counted positive when it falls. On to `Cn1c(O)c(/C=C/C=Nc2ccccc2)c(=O)n(C)c1=S`, for which the inhibition is 91.4% (active) (at 20 µM) and 60.5% under setting [1]. On to `CCOC(=O)c1sc(/N=C/c2c(O)n(-c3ccccc3)c(=O)[nH]c2=O)c(C#N)c1C`, for which the inhibition (at 20 µM) was -1.7% (inactive). In the case of `CCOP(=O)(OCC)C(O)c1ccc(Br)cc1` (configuration not stated), the inhibition (at 20 µM) is -1% (inactive). Still for that read-out and setting: the result for `CCN(CC)c1ccc(/C=C2/C(=O)NC(=O)N(Cc3ccco3)C2=O)cc1` reads 84.2% (active); that for `CN1CCC(N2CC3CC(C2)c2cccc(=O)n2C3)CC1` (configuration not stated), 1.9% (inactive); that for `CCOC(=O)c1c(/N=C/C2C(=O)NC(=S)NC2=O)sc(C)c1C`, 30.3% (inactive). The same measure, in the same setting: the result for `COc1ccc(CN2C(=O)NC(=O)/C(=C/c3ccc([N+](=O)[O-])o3)C2=O)cc1` reads 85.6% (active).

As to `CCN(CC)c1ccc(/C=C2\C(=O)NC(=O)N(CC3CCCO3)C2=O)cc1` (configuration not stated), where the note is “at 20 µM”, the inhibition is 48.8% (inactive).

In the case of `O=C1NC(=O)N(Cc2ccco2)C(=O)/C1=C/C=C/c1ccco1`, the inhibition (at 20 µM) was 83.8% (active). As to `Cc1cc(Cl)ccc1C(=O)C1CCCN(Cc2ccon2)C1` (configuration not stated), the inhibition (at 20 µM) is -1.3% (inactive). On the same count and under the same terms, the value for `CCOC(=O)c1c(C)n(C(C)C)c2ccc(OC)cc12` was -1.3% (inactive); that for `Cc1ccc(OCCn2cccc2/C=C2/C(=O)NC(=O)N(Cc3ccco3)C2=O)cc1` was 23.5% (inactive).

In the case of `CCc1ccc(N2C(=O)NC(=O)/C(=C/c3cccn3CCOc3ccc(C)cc3)C2=O)cc1`, the inhibition is, setting by setting: (at 20 µM) 73.7% (inactive); under setting [1], 6.1%. On the same counts, the results for `Cc1ccc(/C=C2/Sc3ccc(C(=O)N4CCC5(CC4)OCCO5)cc3NC2=O)cc1` are 54.6% (inactive) and 37.1%. On the same counts, the results for `Cc1cc(/C=C2/C(=O)NC(=O)N(Cc3ccco3)C2=O)c(C)n1-c1ccccc1` are 92.7% (inactive) and 2.6%. For the molecule `Cc1cc(C)nc(N2Cc3ccccc3C2=N)n1`, under “at 20 µM”, the inhibition was -3.6% (inactive).

`CCN1CCN(c2ccc(N)cc2C)CC1`: the inhibition (at 20 µM) was -1.1% (inactive). On to `CCN(CC)c1ccc(CN(C)CCc2ccc(OC)c(OC)c2)cc1`, for which the inhibition (at 20 µM) is 0.5% (inactive).

Take `Cn1cc(C=C(C#N)C#N)c2ccccc21`: the inhibition is, setting by setting: (at 20 µM) 72.4% (active); under setting [1], 90.2%. The like results for `O=C1NC(=O)N(Cc2ccccc2)C(=O)/C1=C\c1ccco1` were, in that order, 65.1% (inactive) and 4.5%.

For `CN1C(=O)C(=Cc2sc(=O)n(-c3ccccc3)c2N2CCCCC2)C(=O)N(C)C1=O`, the inhibition (at 20 µM) is 68.2% (active) and the inhibition under setting [1] turned out to be 87.3%. Regarding `CNP(=O)(Oc1ccccc1)OC12CC3CC(CC(C3)C1)C2` (configuration not stated), the inhibition (at 20 µM) was 1.8% (inactive). Still for that read-out and setting: the result for `CN1/C(=C\C=Nc2ccccc2)C(C)(C)c2ccccc21` reads 0.8% (inactive); that for `O=c1cc(C(F)(F)F)c2cc3c4c(c2o1)CCCN4CCC3`, -0.6% (inactive); that for `CN1CCN(c2ccc([N+](=O)[O-])c(SCCO)c2)CC1`, -0.1% (inactive). Still for that read-out and setting: the value for `COP(=O)(OC)C(Nc1ccccn1)c1ccccc1` (configuration not stated) was -0.3% (inactive); that for `CN1CCN(Cc2cn3cccnc3n2)CC1` was -0.4% (inactive); that for `COc1ccccc1N1C(=O)NC(=O)/C(=C/c2ccc([N+](=O)[O-])s2)C1=O` was 42.7% (inactive). On to `COCCOC(=O)C1=C(C)OC(N)=C(C(=O)OC)C12C(=O)Nc1ccccc12` (configuration not stated), for which the inhibition (at 20 µM) was -2% (inactive). The same measure, in the same setting: the result for `O=c1c2ccccc2[nH]c(=S)n1-c1ccc(Br)cc1` reads -0.2% (inactive). On to `C=C1N2CCC(CC2)C1(O)c1ccccc1C` (configuration not stated), for which the inhibition (at 20 µM) is 1.2% (inactive).

For the molecule `Cc1ccc(N2C(=O)NC(=O)/C(=C\C=C\c3ccco3)C2=O)cc1`, the inhibition (at 20 µM) is 75.4% (inactive) and the inhibition under setting [1] is 16.3%. In the case of `COc1cc(CC2(CCc3ccncc3)C(=O)N(C)C(=O)N(C)C2=O)cc(OC)c1OC`, where the note is “at 20 µM”, the inhibition is 2.3% (inactive).

Take `CCCOP(=O)(OCCC)C(NC(=O)c1cc(OC)c(OC)c(OC)c1)c1ccccc1` (configuration not stated): the inhibition (at 20 µM) is -1.1% (inactive). Same read-out and setting: the result for `COc1cccc(N2C(=O)NC(=O)/C(=C/c3ccc([N+](=O)[O-])s3)C2=O)c1` reads 45.2% (inactive). Turning to `Cc1ccc(-n2c(O)c(C=Nc3ccc(Br)cn3)c(=O)[nH]c2=O)cc1`, for the setting “at 20 µM”, the inhibition is 124% (active). Take `CCN(CC)C(=O)c1ccc(NC(=O)CN2CCc3cc(OC)c(OC)cc3C2)cc1`: the inhibition (at 20 µM) was -1.3% (inactive). Same read-out and setting: the result for `COc1cccc(C(=O)C2CCCN(C3CCOCC3)C2)c1` (configuration not stated) reads 0.4% (inactive). Turning to `COc1cccc(CNC(=O)CCC(=O)N2C[C@H]3C[C@H](C2)c2cccc(=O)n2C3)c1OC`, the inhibition (at 20 µM) is 1.4% (inactive). The same measure, in the same setting: the result for `O=C(C(Cc1ccccc1)NS(=O)(=O)c1cccc2nsnc12)N1CCC2(CC1)OCCO2` (configuration not stated) reads 103% (active).

In the case of `CN1/C(=C\C=C\C2=[N+](C)c3ccc4ccccc4c3C2(C)C)C(C)(C)c2ccccc21`, the inhibition (at 20 µM) was 65.1% (active) and the inhibition under setting [1] amounted to 90.9%. Turning to `O=C(c1ccc(Cl)cc1)C12CN3CN(CN(C3)C1)C2`, under “at 20 µM”, the inhibition is 0% (inactive). The same measure, in the same setting: the value for `Fc1ccccc1N1CCN(Cc2c(F)cccc2F)CC1` was -0.2% (inactive).
